# Tests used:
# [1] = molecular target: Mitogen-activated protein kinase 3 (Homo sapiens) (UniProt P27361); details: at 1 µM;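 also: values are mean percent inhibition of MAPK3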
# [2] = molecular target: SRSF protein kinase 3 (Homo sapiens) (UniProt Q9UPE1); details: at 0.1 µM
# [3] = molecular target: SRSF protein kinase 3 (Homo sapiens) (UniProt Q9UPE1); details: at 1 µM
# [4] = molecular target: Mitogen-activated protein kinase 14 (Homo sapiens) (UniProt Q16539); details: at 0.1 µM
# [5] = molecular target: Mitogen-activated protein kinase 14 (Homo sapiens) (UniProt Q16539); details: at 1 µM
# [6] = molecular target: Mitogen-activated protein kinase 11 (Homo sapiens) (UniProt Q15759); details: at 0.1 µM
# [7] = molecular target: Mitogen-activated protein kinase 11 (Homo sapiens) (UniProt Q15759); details: at 1 µM
# [8] = molecular target: T1, Mitogen-activated protein kinase 13 (Homo sapiens) (UniProt O15264); details: at 0.1 µM
# T1 sequence (whole entry): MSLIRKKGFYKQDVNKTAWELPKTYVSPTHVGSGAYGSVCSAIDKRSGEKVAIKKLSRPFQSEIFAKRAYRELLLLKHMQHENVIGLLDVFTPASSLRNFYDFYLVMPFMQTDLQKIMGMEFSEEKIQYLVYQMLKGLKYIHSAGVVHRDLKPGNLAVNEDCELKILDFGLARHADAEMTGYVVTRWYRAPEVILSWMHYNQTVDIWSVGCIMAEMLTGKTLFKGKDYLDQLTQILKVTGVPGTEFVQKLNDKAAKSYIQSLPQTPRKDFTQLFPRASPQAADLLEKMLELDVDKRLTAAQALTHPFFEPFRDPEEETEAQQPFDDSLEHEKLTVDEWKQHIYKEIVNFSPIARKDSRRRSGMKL
# [9] = molecular target: T1, Mitogen-activated protein kinase 13 (Homo sapiens); details: at 1 µM
# [10] = molecular target: T2, Mitogen-activated protein kinase 12 (Homo sapiens) (UniProt P53778); details: at 0.1 µM
# T2 sequence (whole entry): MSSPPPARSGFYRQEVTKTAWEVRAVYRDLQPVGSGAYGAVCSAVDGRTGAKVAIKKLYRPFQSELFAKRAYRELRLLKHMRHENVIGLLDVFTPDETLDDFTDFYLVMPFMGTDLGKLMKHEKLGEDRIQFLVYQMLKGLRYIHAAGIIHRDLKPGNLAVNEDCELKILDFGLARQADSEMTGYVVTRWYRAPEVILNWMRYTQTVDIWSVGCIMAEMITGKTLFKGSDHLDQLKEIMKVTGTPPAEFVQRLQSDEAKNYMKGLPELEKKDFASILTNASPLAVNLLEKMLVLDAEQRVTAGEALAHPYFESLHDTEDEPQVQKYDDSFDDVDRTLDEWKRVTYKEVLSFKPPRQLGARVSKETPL
# [11] = molecular target: T2, Mitogen-activated protein kinase 12 (Homo sapiens); details: at 1 µM
# [12] = molecular target: SRSF protein kinase 1 (Homo sapiens) (UniProt Q96SB4); details: at 0.1 µM
# [13] = molecular target: SRSF protein kinase 1 (Homo sapiens) (UniProt Q96SB4); details: at 1 µM
# [14] = molecular target: Phosphatidylinositol 4,5-bisphosphate 3-kinase catalytic subunit alpha isoform (Homo sapiens) (UniProt P42336); details: at 0.1 µM
# [15] = molecular target: Phosphatidylinositol 4,5-bisphosphate 3-kinase catalytic subunit alpha isoform (Homo sapiens) (UniProt P42336); details: at 1 µM
# [16] = molecular target: T3, Phosphatidylinositol 4,5-bisphosphate 3-kinase catalytic subunit delta isoform (Homo sapiens) (UniProt O00329); details: at 0.1 µM
# T3 sequence (whole entry): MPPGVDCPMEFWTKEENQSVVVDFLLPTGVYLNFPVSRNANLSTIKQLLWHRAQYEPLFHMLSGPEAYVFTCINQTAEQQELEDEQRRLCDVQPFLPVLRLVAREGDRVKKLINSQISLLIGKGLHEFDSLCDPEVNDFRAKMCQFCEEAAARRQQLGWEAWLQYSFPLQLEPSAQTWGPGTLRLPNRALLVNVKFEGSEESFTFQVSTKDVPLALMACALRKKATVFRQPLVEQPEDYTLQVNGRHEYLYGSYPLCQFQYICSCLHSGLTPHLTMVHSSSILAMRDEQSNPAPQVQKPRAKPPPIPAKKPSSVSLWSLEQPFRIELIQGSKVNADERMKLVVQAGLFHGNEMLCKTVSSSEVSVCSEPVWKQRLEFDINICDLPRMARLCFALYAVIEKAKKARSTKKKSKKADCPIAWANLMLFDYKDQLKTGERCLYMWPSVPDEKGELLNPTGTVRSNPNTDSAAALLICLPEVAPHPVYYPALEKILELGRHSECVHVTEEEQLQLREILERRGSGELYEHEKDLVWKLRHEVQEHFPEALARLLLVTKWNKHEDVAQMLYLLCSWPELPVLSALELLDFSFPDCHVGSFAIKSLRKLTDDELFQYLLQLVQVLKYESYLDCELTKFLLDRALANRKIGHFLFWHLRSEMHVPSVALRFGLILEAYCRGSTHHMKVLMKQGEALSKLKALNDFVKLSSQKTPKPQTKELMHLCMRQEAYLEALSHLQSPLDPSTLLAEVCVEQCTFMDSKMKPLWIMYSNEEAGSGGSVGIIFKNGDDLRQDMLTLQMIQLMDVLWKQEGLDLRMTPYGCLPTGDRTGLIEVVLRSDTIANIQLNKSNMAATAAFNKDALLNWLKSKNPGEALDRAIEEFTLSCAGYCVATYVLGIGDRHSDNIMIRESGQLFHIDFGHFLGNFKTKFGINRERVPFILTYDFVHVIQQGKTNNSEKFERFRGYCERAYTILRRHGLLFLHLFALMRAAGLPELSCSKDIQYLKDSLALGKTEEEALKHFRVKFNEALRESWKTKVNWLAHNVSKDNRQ
# [17] = molecular target: T3, Phosphatidylinositol 4,5-bisphosphate 3-kinase catalytic subunit delta isoform (Homo sapiens); details: at 1 µM
# [18] = molecular target: Phosphatidylinositol 4-kinase beta (Homo sapiens) (UniProt Q9UBF8); details: at 0.1 µM
# [19] = molecular target: Phosphatidylinositol 4-kinase beta (Homo sapiens) (UniProt Q9UBF8); details: at 1 µM
# [20] = molecular target: Sphingosine kinase 1 (Homo sapiens) (UniProt Q9NYA1); details: at 0.1 µM;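 also: mean percent inhibition of SPHK1 activity, measured within the GSK PKIS screening panel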
# Chain of Sphingosine kinase 1 (Homo sapiens) (Q9NYA1 whole entry): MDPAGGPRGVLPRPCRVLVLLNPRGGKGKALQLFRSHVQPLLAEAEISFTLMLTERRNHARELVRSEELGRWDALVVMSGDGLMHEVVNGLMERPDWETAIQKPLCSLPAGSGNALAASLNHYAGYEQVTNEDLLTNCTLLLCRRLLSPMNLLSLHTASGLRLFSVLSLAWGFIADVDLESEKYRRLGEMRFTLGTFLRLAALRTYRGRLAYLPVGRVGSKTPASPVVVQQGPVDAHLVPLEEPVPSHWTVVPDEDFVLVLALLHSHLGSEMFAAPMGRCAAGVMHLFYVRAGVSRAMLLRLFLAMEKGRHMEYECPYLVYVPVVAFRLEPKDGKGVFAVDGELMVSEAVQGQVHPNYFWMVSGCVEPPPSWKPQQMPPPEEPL
# Chain of SRSF protein kinase 1 (Homo sapiens) (Q96SB4 whole entry, canonical isoform): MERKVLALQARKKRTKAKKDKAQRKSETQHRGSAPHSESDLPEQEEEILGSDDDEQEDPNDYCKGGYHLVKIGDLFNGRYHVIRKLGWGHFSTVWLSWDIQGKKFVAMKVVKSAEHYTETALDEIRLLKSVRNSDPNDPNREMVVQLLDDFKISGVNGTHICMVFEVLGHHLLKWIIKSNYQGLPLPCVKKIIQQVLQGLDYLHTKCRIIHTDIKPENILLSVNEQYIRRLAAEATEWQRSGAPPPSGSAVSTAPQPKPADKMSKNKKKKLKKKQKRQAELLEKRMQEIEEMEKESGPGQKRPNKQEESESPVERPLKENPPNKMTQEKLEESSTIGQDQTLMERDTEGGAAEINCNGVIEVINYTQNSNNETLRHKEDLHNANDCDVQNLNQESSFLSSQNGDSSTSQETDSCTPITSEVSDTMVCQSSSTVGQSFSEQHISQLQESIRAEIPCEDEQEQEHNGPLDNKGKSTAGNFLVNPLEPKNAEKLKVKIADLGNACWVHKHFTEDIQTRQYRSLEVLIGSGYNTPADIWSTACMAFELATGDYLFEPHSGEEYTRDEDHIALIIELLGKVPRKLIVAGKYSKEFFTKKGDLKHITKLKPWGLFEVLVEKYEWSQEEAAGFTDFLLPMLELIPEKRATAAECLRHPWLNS
# Chain of Mitogen-activated protein kinase 14 (Homo sapiens) (Q16539 whole entry): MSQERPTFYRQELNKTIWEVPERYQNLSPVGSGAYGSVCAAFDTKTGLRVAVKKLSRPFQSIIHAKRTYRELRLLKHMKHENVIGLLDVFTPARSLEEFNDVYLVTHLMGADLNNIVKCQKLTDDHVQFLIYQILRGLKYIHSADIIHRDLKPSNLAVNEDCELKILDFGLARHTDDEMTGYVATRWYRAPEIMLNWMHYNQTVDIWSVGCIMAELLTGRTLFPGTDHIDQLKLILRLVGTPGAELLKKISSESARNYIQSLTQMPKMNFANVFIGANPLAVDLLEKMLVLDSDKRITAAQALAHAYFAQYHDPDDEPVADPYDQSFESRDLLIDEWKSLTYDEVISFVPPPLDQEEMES
# Chain of Phosphatidylinositol 4-kinase beta (Homo sapiens) (Q9UBF8 2-816 limits assumed): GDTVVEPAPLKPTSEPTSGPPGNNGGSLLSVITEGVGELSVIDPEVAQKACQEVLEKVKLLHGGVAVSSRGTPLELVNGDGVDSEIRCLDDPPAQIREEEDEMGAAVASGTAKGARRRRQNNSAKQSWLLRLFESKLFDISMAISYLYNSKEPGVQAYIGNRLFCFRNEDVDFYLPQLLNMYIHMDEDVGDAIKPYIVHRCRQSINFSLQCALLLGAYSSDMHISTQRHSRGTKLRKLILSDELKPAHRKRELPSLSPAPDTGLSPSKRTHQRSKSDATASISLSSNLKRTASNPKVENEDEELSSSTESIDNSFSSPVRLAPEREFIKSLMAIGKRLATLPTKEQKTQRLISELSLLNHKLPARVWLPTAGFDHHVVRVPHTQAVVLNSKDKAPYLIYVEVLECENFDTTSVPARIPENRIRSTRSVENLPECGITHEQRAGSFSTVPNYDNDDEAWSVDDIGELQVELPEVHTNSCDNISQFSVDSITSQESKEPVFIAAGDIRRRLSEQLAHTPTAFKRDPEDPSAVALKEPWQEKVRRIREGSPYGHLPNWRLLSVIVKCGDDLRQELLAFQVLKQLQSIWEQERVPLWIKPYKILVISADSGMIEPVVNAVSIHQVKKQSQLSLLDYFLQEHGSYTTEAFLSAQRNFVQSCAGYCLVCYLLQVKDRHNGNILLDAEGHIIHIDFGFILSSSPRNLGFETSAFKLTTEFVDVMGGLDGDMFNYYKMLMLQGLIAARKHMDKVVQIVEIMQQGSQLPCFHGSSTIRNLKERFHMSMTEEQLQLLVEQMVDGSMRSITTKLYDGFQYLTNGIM
# Chain of Phosphatidylinositol 4,5-bisphosphate 3-kinase catalytic subunit alpha isoform (Homo sapiens) (P42336 whole entry, canonical isoform): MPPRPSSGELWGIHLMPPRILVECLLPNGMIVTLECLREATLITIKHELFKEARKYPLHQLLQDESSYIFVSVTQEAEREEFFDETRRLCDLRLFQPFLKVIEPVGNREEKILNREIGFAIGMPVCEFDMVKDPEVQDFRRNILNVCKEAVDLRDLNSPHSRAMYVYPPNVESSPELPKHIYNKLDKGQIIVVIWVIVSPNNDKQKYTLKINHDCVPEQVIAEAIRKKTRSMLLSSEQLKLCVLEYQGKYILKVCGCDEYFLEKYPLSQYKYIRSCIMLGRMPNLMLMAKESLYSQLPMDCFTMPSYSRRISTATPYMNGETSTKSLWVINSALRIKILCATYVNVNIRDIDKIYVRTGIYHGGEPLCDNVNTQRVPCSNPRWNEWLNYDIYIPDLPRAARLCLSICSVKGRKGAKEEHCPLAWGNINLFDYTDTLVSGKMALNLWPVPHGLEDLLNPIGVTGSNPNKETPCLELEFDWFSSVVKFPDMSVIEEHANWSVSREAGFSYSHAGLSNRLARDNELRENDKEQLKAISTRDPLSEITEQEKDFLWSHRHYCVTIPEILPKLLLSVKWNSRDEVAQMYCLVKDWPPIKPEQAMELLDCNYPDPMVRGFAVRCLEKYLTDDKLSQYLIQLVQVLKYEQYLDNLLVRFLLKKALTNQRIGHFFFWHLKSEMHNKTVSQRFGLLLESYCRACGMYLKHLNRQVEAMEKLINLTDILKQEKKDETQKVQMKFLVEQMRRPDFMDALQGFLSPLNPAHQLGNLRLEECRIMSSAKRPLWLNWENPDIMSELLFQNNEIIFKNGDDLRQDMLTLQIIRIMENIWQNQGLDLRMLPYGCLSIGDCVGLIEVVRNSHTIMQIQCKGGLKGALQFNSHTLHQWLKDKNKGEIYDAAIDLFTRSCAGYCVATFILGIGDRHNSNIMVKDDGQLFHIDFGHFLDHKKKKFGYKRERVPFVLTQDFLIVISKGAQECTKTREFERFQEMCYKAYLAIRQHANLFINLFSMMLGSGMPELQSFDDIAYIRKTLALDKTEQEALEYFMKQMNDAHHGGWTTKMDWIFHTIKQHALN
# Chain of Mitogen-activated protein kinase 3 (Homo sapiens) (P27361 whole entry): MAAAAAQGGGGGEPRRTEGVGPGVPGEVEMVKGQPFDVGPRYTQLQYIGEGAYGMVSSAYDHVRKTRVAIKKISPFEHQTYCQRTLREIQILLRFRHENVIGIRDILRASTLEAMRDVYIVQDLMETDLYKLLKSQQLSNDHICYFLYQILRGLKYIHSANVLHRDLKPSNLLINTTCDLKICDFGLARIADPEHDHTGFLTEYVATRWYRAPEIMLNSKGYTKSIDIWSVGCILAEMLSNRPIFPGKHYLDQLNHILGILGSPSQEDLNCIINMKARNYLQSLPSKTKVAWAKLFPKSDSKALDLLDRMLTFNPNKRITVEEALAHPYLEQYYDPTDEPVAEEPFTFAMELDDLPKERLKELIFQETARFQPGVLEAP
# Chain of Mitogen-activated protein kinase 11 (Homo sapiens) (Q15759 whole entry): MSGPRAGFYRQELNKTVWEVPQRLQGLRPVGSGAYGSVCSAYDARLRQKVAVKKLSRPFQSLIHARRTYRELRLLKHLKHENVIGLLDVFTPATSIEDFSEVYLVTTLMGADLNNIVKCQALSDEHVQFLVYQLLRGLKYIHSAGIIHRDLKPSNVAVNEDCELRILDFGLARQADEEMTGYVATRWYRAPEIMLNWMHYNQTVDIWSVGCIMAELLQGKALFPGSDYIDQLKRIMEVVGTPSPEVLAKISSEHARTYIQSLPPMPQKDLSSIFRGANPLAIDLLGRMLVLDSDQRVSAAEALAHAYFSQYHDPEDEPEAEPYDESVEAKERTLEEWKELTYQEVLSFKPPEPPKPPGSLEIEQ
# Chain of SRSF protein kinase 3 (Homo sapiens) (Q9UPE1 whole entry): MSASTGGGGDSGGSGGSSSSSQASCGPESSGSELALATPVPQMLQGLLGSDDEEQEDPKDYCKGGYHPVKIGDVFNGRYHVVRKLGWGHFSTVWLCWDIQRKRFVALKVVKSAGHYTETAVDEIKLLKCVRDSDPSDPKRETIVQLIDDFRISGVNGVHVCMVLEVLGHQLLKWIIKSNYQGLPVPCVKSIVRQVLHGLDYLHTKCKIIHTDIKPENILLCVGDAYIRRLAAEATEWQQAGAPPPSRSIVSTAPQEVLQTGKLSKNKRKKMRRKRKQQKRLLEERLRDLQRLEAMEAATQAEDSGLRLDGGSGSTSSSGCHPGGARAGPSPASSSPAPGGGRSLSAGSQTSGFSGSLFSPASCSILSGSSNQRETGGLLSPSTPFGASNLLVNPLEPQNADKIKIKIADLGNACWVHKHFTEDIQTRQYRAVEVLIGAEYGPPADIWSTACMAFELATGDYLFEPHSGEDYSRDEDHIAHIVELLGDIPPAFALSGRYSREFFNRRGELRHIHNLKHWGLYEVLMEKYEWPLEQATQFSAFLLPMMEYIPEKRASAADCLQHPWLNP
Compound,inhibition [1] [%],inhibition [2] [%],inhibition [3] [%],inhibition [4] [%],inhibition [5] [%],inhibition [6] [%],inhibition [7] [%],inhibition [8] [%],inhibition [9] [%],inhibition [10] [%],inhibition [11] [%],inhibition [12] [%],inhibition [13] [%],inhibition [14] [%],inhibition [15] [%],inhibition [16] [%],inhibition [17] [%],inhibition [18] [%],inhibition [19] [%],inhibition [20] [%]
C/C(Nc1ccc(S(N)(=O)=O)cc1)=C1/C(=O)Nc2ccccc21,0.88,-1.51,-1.15,2.61,3.43,1.67,7.87,-0.85,-1.14,-1.08,-1.66,2.04,1.41,0.42,1.42,2.42,3.52,-1.12,-0.13,-1.38
COc1cccc(-n2cnc3c(N/N=C/c4ccncc4)ncnc32)c1,2.27,-0.93,0.28,2.63,-0.98,1.35,0.89,-0.64,-2.04,-1.4,-1.27,1.41,4.2,-0.19,-3.79,-1.29,-2.3,5.84,-1.85,-0.37
Fc1ccc(-c2ncn(CCCN3CCOCC3)c2-c2ccncc2)cc1,1.77,-0.25,-0.76,7.39,48,3.21,8.94,0.12,-0.39,0.95,0.4,0.27,-5.35,-0.43,0.51,1.59,2.95,-1.68,-0.65,1.13
CCS(=O)(=O)c1ccc(OC)c(Nc2ncc(-c3ccccc3Cl)o2)c1,0.91,0.64,3.28,7.68,12.2,2.55,5.3,1.24,1.41,5.31,-0.19,-0.98,0.67,-0.1,-1.53,2.13,1.67,3.2,-6.4,-0.2
Clc1ccc(CNc2nccc(-c3cnn4ncccc34)n2)cc1,1.44,-0.1,-3.75,2.58,7.97,1.06,6.53,-0.19,2.4,0.66,1.18,0.9,1.1,-1.31,0.56,-0.61,1.79,2.18,1.28,-0.17
CN(C)CCCNc1nccc(-c2c(-c3ccc(F)cc3)nn3cc(C(F)(F)F)ccc23)n1,2.96,2.1,6.95,17.8,67.8,5.1,17.9,1.74,5.4,0.47,5.27,-0.17,-0.01,0.79,0.02,2.6,2,-3.83,11.1,0
NS(=O)(=O)c1ccc(Nc2cc(-c3ccc(O)c(F)c3)n[nH]2)cc1,-1.26,-1.38,0.03,-1.03,-2.41,-1.5,6.83,-6.82,-4.19,-2.85,-2.2,1.32,1.27,-2.99,2.09,-0.68,2.48,7.96,9.37,3.64
FC(F)(F)c1cccc(Nc2nccc(-c3cnn4nc(-c5ccccc5)ccc34)n2)c1,3,-2.14,1.08,3.54,1.79,3.08,3.39,1.85,0.28,1.53,1.51,-2.07,-0.92,2.52,8.98,-0.34,8.75,-0.22,-1.63,1.87
COc1cc(Nc2ncc3c(C)nc(-c4cccc(C(F)(F)F)c4)n3n2)cc(OC)c1OC,7.25,-0.69,3.15,1.25,6.99,3.99,8.89,-0.83,1.78,0.21,1.38,-1.06,1.6,1.32,0.9,1.18,-1.04,7.16,1.45,2.98
COc1cc(C)c(N(C)C(=O)CN(C)C)cc1Nc1nc(Nc2cccc(F)c2C(N)=O)c2cc[nH]c2n1,2.25,1.68,1.28,-0.82,3.91,2.56,0.98,1,1.9,0.25,1.09,-1.96,-3.38,0.08,-0.5,0.21,1.56,3.54,0.7,0.03
CCN(CC)Cc1ccc(Nc2nccc(-c3cnn4ncccc34)n2)cc1,7.61,-1.94,-0.22,6.95,13.1,3.23,4.99,4.71,9.25,3.65,6.9,-2.98,-1.36,3.82,11.4,6.31,40.2,-2.34,4.5,0.05
COc1cc2ncn(-c3cc(OCc4ccccc4C(F)(F)F)c(C(C)=O)s3)c2cc1OC,3.87,-2.61,1.07,4.86,3.85,5.8,4.79,2.82,2.04,2.87,2.91,-0.85,-1.87,1.72,2.65,1.03,1.51,1.58,-4.62,-1.64

# Source: ChEMBL document CHEMBL1961873, “Compounds: GSK PKIS; Assays: Nanosyn kinase panel” (2012)
